From PubChem BioAssay AID2685 (National Center for Advancing Translational Sciences (NCATS), 2010) come the findings set out here.

Among all 320,000 compounds or so, about 2,100 (0.66%) were called active. Not shown: some 53% with an inconclusive outcome. Calls come from the whole dose curve; as a rule, active = well fitted inhibition curve with a large enough effect in the signal ratio, with a control signal flat (not every such curve was filed as active); inconclusive = small, poorly fitted or top-dose-only effect, or effect the other way, or a change in a side signal; inactive = flat fitted curve, though single readings scatter; the % refers to the signal ratio. The sample as a whole holds a higher share of actives than the screen did.
Potency is the fitted concentration of half-maximal effect.

A short description of the assay: qHTS Assay for Lipid Storage Modulators in Drosophila S3 Cells.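 For cell number change: cells counted by Cell Tracker Red CMTPX staining in the red channel.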 For lipid storage change, negative = inhibition: % is set by controls: 0 for no effect and ±100 for the full control effect. Particulars: BODIPY lipid droplet fluorescence, 18-24 h, cells fed with added oleic acid; cell number change: measured here: cell count max response; series mostly up to 46.1 µM; lipid storage change, negative = inhibition: at the top concentration. A digest of the protocol:
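Drosophila S3 cells loaded with oleic acid (400 uM, as added) and compounds at several concentrations; lipid droplets imaged by 488-nm laser-scanning cytometry, 500–530 nm intensity and object ratio to cell channel. Percent activity normalized to 20 uM Triacsin C.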
A general note: qHTS replaces the single test concentration by a dilution series.
With `O=C(Nc1ccc(NC(=O)c2cccs2)cn1)c1ccccc1`, the “lipid storage change, negative = inhibition” value was -16.2% (inactive) and the cell number change is 8.82%.
On the same counts, the results for `Nc1cc(N)nc(SCC(=O)N2CCCCC2)n1` are 6.72% (inactive) and 2.45%.
In the same order, the values of `CCOC(=O)C(NCCc1ccccc1F)(NC(C)=O)C(F)(F)F` (stereo not drawn) are 6.2% (inactive) and 0.435%.
For `COc1ccc(-c2csc(NC(=O)CN3C(=O)NC4(CCCC4)C3=O)n2)c(OC)c1`, the Potency was 6.51 µM (active).
For `CCCNC(=O)c1ccccc1NC(=O)CN(c1ccccc1)S(=O)(=O)N(C)C`, the “lipid storage change, negative = inhibition” value was -15.5% (inactive) and the cell number change is -16.1%.
As to `CC(=O)c1ccc(Oc2cc(C(F)(F)F)cnc2C(N)=O)cc1`, the outcome was inactive and the cell number change is 26.2%.
Turning to `CCCCC[C@]12Cc3cc(OC)c(OC)cc3C(O1)c1c(cc(C)n(-c3ccccc3)c1=O)O2`, the cell number change is -8.82% and the lipid storage change, negative = inhibition was -5.41% [at 9.22 µM] (inactive).
On to `COCCn1c(SCC(=O)NC(C)c2ccc(F)cc2)nc2ccccc21` (stereo not drawn), for which the “lipid storage change, negative = inhibition” value is -22.5% (inactive) and the cell number change is 25.2%.
For `N=c1c(C(=O)NC2CCCC2)cc2c(=O)n3ccccc3nc2n1C1CCCC1`, the “lipid storage change, negative = inhibition” value was 0.118% (inactive) and the cell number change is -15.6%.
On the same counts, the results for `COc1ccc(NC(=O)CCN2CCCC(C)C2)cc1` (stereo not drawn) are 0.0368% (inactive) and 17%.
Consider `O=C(c1ccc(C(F)(F)F)cc1)C1CCCN(Cc2cccn2-c2ncccn2)C1` (stereo not drawn), for which the “lipid storage change, negative = inhibition” value is 17.2% (inactive) and the cell number change turned out to be 20.4%.
Regarding `CC(=O)NCCC(=O)Nc1nc(-c2cccs2)c(-c2cccs2)s1`, the result was inactive and the cell number change was 13.4%.
As for `CCCN(C(=O)/C=C/c1nc2ccccc2s1)C1CCS(=O)(=O)C1` (stereo not drawn), the “lipid storage change, negative = inhibition” value is -2.18% (inactive) and the cell number change is 10.5%.
As to `Cc1ccccc1NC(=O)c1ccc2ccccc2c1`, the “lipid storage change, negative = inhibition” value is 5.74% (inactive) and the cell number change is 14.2%.
Take `COc1ccc(C(=O)Nc2cc(OC)nc(OC)n2)cc1`: the “lipid storage change, negative = inhibition” value was 5.74% (inactive) and the cell number change is -3.14%.
`CCNC(=O)NC(=O)C(C)OC(=O)CCCc1nc2ccccc2s1` (stereo not drawn): the “lipid storage change, negative = inhibition” value was 8.8% (inactive) and the cell number change is 2.05%.
In the same order, the values of `Cc1ccccc1NCN1C(=O)C2CCC(C)(C1=O)C2(C)C` (stereo not drawn) are -4.09% (inactive) and -11.4%.
Regarding `COc1ccc(NC(=O)N2Cc3ccccc3CC2C(=O)NC(C)(C)C)cc1` (stereo not drawn), the “lipid storage change, negative = inhibition” value is -2.72% (inactive) and the cell number change was -0.759%.
As for `O=C(CN1CCN(S(=O)(=O)c2ccccc2)CC1)NC1CC1`, the “lipid storage change, negative = inhibition” value is -13% (inactive) and the cell number change turned out to be -0.697%.
For the molecule `O=C(CN1CCC(C(=O)c2ccc(F)cc2)CC1)Nc1ccc(F)cc1`, the result was inactive and the cell number change amounted to -11.2%.
Regarding `Cc1onc(C(=O)N2CCN(C(c3ccccc3)c3ccccc3)CC2)c1[N+](=O)[O-]`, the “lipid storage change, negative = inhibition” value was 3.34% (inactive) and the cell number change was 3.65%.
In the same order, the values of `O=C(N[C@H]1CC1c1ccccc1)c1ccc([N+](=O)[O-])cc1` (stereo partly drawn) are 3.34% (inactive) and -1.22%.
On the same counts, the results for `CN1CCN(NC(=O)c2cc(S(=O)(=O)Nc3ccc(Cl)cc3)ccc2Cl)CC1` are 19% (inactive) and 18.2%.
Take `Brc1ccccc1OCCCN1CCCCCC1`: the “lipid storage change, negative = inhibition” value was -11.1% (inactive) and the cell number change was determined as 5.41%.
Turning to `COc1ccc(OC)c(NC(=O)CSc2ncccc2C(=O)O)c1`, the molecule was called inactive.
Consider `Cc1cc[n+](C2=C([O-])c3ccccc3C(=O)/C2=N\S(=O)(=O)c2cccs2)cc1C`, for which the Potency is 8.2 µM (active) and the cell number change was -25.5%.
As for `CC(O)CCc1nc2ccc(C(=O)O)cc2[nH]1` (stereo not drawn), the “lipid storage change, negative = inhibition” value was -7.1% (inactive) and the cell number change is 3.44%.
On the same counts, the results for `CC(=O)N/C(=C/c1ccccc1)C(=O)NCCO` are -18.3% (inactive) and 7.72%.
In the same order, the values of `Cc1cccc([C@@H]2[C@@H]3C(=O)N(Cc4ccccc4)C(=O)[C@@H]3[C@]3(Cc4ccccc4)C(=O)N(c4ccc(C(F)(F)F)cc4)C(=O)N23)c1` are 21.6% (inactive) and 5.02%.
As to `Cc1ccccc1NC(=O)C(C)Sc1nnc(-c2ccncc2)n1CC1CCCO1` (stereo not drawn), the Potency was 2.31 µM (active) and the cell number change is 3.95%.
Consider `CCCCN(CC)C(=O)c1n[nH]c(=O)c2ccccc12`, for which the Potency was 29.1 µM (active) and the cell number change is -6.59%.
As for `CN1C(=S)SC(C)(C)C1NO` (stereo not drawn), the “lipid storage change, negative = inhibition” value is 5.34% (inactive) and the cell number change was 1.23%.
In the case of `COc1cccc(C(=O)Nc2cccc(-c3ccccc3)c2)c1`, the Potency was 1.46 µM (active) and the cell number change was 5.29%.
On the same counts, the results for `O=C1Nc2ccc(Cl)cc2C(C#CC2CC2)(C(F)(F)F)O1` (stereo not drawn) are 9.2 µM (active) and -25.6%.
On to `COc1cccc(NC(=O)CN(C)C(=O)C(C)Sc2ccccc2)c1` (stereo not drawn), for which the lipid storage change, negative = inhibition was 4.76% [at 0.0737 µM] (inactive).
In the case of `CC(=O)Nc1cccc(-c2nn[nH]n2)c1`, the “lipid storage change, negative = inhibition” value was 7.27% (inactive) and the cell number change was 9.02%.
In the case of `CC(=O)c1ccc(NC(=O)CCNS(=O)(=O)c2cccc3nonc23)cc1`, the Potency was 23.1 µM (active).
For the molecule `COc1ccc(C2/C=C\CN(S(=O)(=O)/C=C/c3ccccc3)[C@H](Cc3ccccc3)C(=O)N2Cc2ccc(F)cc2)cc1` (stereo partly drawn), the call was inactive and the cell number change came out at 2.68%.
As for `N#Cc1cccc(NC(=O)COC(=O)CCc2ccc(S(=O)(=O)N3CCOCC3)cc2)c1`, the “lipid storage change, negative = inhibition” value is 7.64% (inactive) and the cell number change turned out to be 0.933%.
Take `COc1ccc(/C=N/NC(=O)CCN2CCCCC2c2cccnc2)cc1Cn1cc([N+](=O)[O-])cn1` (stereo not drawn): the molecule was classed as inactive and the cell number change was found to be -16.7%.
In the case of `CCOc1ccc(NC(=O)CN2C(=O)C3CCCN3C2=O)cc1` (stereo not drawn), the call was inactive.
Regarding `COc1ccc(CNc2nc3ccccc3n2C)c(OC)c1`, the “lipid storage change, negative = inhibition” value is -7.05% (inactive) and the cell number change is -4.3%.
On the same counts, the results for `CCOC(=O)N1CCN(CC(O)COc2c(C)cc(C)cc2C)CC1` (stereo not drawn) are 7.41% (inactive) and 5%.
On to `CCOC(=O)C(NC(=O)CC)(Nc1ccc(S(N)(=O)=O)cc1)C(F)(F)F` (stereo not drawn), for which the “lipid storage change, negative = inhibition” value is -9.17% (inactive) and the cell number change was 9.23%.
